Compound activity (PubChem)
Most compounds without a hit are left out; they make up all but 1.6% or so of the library.
KCNQ2 block: KCNQ2 (rat) channel inhibition | CHO-K1 KCNQ2, FluxOR thallium flux, 20 min; stronger effect = lower value | B-score at 10 µM | hit rate 1.1% among 310,000;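 active means fluorescence ratio B-score at most minus 3 library SDs, with starting brightness B-score within 2 library SDs, cut at about -5.5 in these data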
KCNQ2 enhance: KCNQ2 (rat) channel potentiation; CHO-K1 KCNQ2, FluxOR thallium flux fluorescence; stronger effect = higher value; B-score at 10 µM; hit rate 0.54% among 310,000; AID 2239;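 active means fluorescence ratio B-score at least 3 SD of library B-scores, with initial fluorescence B-score within 3 of them, cut at about 5.3 in these data; same plate scores as AID 2156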;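 further: B-score of peak minus minimum over baseline fluorescence ratio after K+ and Tl+ stimulus; positive B-score means potentiation of KCNQ2 with more thallium influx and brighter signal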
KCNQ2 block conf: confirmation of rat KCNQ2 potassium channel inhibitors. shares compounds with KCNQ2 block. KCNQ2-expressing cells, thallium flux, inhibition; stronger effect = lower value. activity change, negative = inhibition, % at 10 µM. hit rate 57% among 1,000. AID 493025
KCNQ1 spec: selectivity of KCNQ2 inhibitors against human KCNQ1 | shares compounds with KCNQ2 block | KCNQ1-expressing cells, FluxOR thallium flux fluorescence; stronger effect = lower value | activity change, negative = inhibition, % at 10 µM | hit rate 15% among 1,000;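 active means activity change at least 3 SD of negative controls below their mean in both duplicate wells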;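 further: CHO cells stably transfected with KCNQ1 and depolarized by potassium stimulus; peak minus minimum fluorescence over baseline after thallium addition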
Target sequence (P51787 whole entry, looked up): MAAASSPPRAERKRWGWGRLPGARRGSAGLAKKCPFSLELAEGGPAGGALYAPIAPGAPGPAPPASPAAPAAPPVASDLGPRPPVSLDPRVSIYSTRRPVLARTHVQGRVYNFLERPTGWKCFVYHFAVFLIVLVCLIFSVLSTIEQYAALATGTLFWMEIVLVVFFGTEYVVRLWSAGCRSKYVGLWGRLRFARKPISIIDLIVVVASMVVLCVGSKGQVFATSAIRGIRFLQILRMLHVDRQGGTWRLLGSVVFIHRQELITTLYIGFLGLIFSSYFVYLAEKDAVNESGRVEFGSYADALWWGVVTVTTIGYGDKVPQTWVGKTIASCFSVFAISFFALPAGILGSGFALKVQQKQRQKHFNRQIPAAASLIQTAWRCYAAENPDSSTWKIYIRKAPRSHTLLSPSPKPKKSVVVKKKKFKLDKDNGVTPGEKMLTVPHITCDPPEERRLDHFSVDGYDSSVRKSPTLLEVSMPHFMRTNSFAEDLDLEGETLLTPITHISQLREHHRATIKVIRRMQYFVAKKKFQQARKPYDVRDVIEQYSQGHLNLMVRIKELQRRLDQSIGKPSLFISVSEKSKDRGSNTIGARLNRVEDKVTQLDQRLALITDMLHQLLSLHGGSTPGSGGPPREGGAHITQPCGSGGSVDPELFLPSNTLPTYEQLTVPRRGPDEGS
CHO Tl ctr: counter-screen for KCNQ2 inhibitors: effect in parental CHO cells; shares compounds with KCNQ2 block; thallium flux counter-screen; stronger effect = lower value; activity change, % at 10 µM; hit rate 14% among 1,000; AID 493029
KCNQ2 patch conf: rat KCNQ2 inhibition confirmed by electrophysiology; shares compounds with KCNQ2 block; KCNQ2-expressing cells, automated patch clamp current; calls only at 10 µM; hit rate 49% among 550
Hits are given with their value; – = inactive; · = not tested or not shown; + = active, no number. Unless noted, how the calls were made is not given here.

SMILES | KCNQ2 block | KCNQ2 enhance | KCNQ2 block conf | KCNQ1 spec | CHO Tl ctr | others
CCC(=NCc1ccccc1)c1c(C(F)(F)F)[nH]n(-c2nc3ccccc3s2)c1=O | – | · | · | · | ·
COCc1cc(=O)[nH]c(/N=C(\N)Nc2c(F)cccc2F)n1 | – | – | · | · | ·
COc1cc(/C=C(\C#N)C(=O)N2CCOCC2)cc(Br)c1O | – | · | · | · | ·
N#C/C(=C\c1ccccc1[N+](=O)[O-])C(=O)NC1CCCCC1 | -6.9 | – | -34% | – | – | KCNQ2 patch conf=+
O=C(c1cc(-c2ccccc2)nc2ccccc12)N1CCc2ccccc2C1 | -7.8 | – | -28% | – | – | KCNQ2 patch conf=+
S=C(Cc1ccccc1)NCCc1ccccc1 | – | · | · | · | ·
CCCCOc1ccc(Cc2c(Cl)nc(SC)nc2N2CCOCC2)cc1 | – | · | · | · | ·
Cc1cccc(-c2nc(CN3CCCC(C(=O)NC4CCC(C)CC4)C3)c(C)o2)c1 (centres undefined) | -9.6 | – | -26% | – | – | KCNQ2 patch conf=+
CC(C)CC1(C)N=C(c2ccccc2)C(=S)N1 (centres undefined) | – | · | · | · | ·
CN(C)c1oc(-c2ccccc2Cl)nc1P(=O)(c1ccccc1)c1ccccc1 | -9.5 | – | -39% | -31% | -24% | KCNQ2 patch conf=+
O=C(CCNc1ccc(Cc2ccncc2)cc1)c1cccc([N+](=O)[O-])c1 | – | · | · | · | ·
Cc1cc2c(Nc3cccc(O)c3)ncnc2s1 | – | · | · | · | ·
CN1CCN(C(=O)CN(C2CCCCC2)S(=O)(=O)c2ccc(Br)cc2)CC1 | – | · | · | · | ·
Cc1ccc(-n2nnnc2CNC(=O)c2ccc3c(c2)OCO3)cc1C | – | – | · | · | ·
COc1ccc(-c2cc(C(=O)N3CCOCC3)c3cc(C)ccc3n2)cc1 | -7.2 | – | -31% | – | – | KCNQ2 patch conf=+
CN(CC(=O)Nc1ccc([N+](=O)[O-])cc1Br)Cc1c(F)cccc1Cl | -11.2 | – | – | – | –
CCSC1=NN2CCS(=O)(=O)N=C2S1 | – | · | · | · | ·
CC(C)CN1CCC(=O)N(CCSc2ccccc2)CC1 | – | – | · | · | ·
Cc1ccccc1CC1(CO)CCCN(C(=O)Cc2c(F)ccc(F)c2F)C1 (centres undefined) | – | · | · | · | ·
O=C(Oc1ccc2ccccc2c1Br)N1CCCCCC1 | -6.7 | – | – | – | –
Cc1ccc(OCC(=O)N(Cc2ccccc2)c2ccccn2)cc1 | -8.2 | – | – | – | –
CC(C)C(NC(=O)c1ccco1)C(=O)OCC(=O)Nc1ccc(C(N)=O)cc1 (centres undefined) | – | · | · | · | ·
Cc1ccc(NC(=O)C(Nc2cccc(C)c2)c2ccccc2)cc1 (centres undefined) | -7.44 | – | -28.0% | – | – | KCNQ2 patch conf=–
COc1cccc(C(=O)NNC(=O)C(=O)Nc2ccc(C)c(Cl)c2)c1 | – | – | · | · | ·
Cc1ccc(-n2nnnc2-c2ccccc2)cc1 | – | · | · | · | ·
SMILES | KCNQ2 block | KCNQ2 enhance | KCNQ2 block conf | KCNQ1 spec | CHO Tl ctr | others
O=C(Cn1cnc2ccccc2c1=O)Nc1ccccc1N1CCOCC1 | – | – | · | · | ·
Cc1ccc(OCC(O)CN2CCOCC2)cc1 (centres undefined) | – | – | · | · | ·
Cc1ccc(C(C(=O)NCc2ccc(F)cc2)N(C(=O)c2csnn2)C2CC2)o1 (centres undefined) | -8.7 | – | -20% | – | – | KCNQ2 patch conf=+
CCOc1c(Cl)cc(CNCC(C)C)cc1OC | – | – | · | · | ·
COc1ccc(C)cc1NC(=O)CN1C(=O)COc2ccc(C)cc21 | – | · | · | · | ·
CCN1CCN(S(=O)(=O)c2ccc(Cl)c(C(=O)N(C)Cc3ccc(F)cc3)c2)CC1 | – | – | · | · | ·
CC1CC(C)CN(C(=O)c2cc(-c3ccncc3)nc3ccccc23)C1 (centres undefined) | – | · | · | · | ·
Cc1ccc(C23CC4CC(CC(NC(=O)NCCN(C)C)(C4)C2)C3)cc1 | – | · | · | · | ·
Cc1ccc(N2C(=O)N(CC(=O)NCc3ccccc3Cl)C(=O)C2C)cc1 (centres undefined) | -6.64 | – | -28.0% | – | – | KCNQ2 patch conf=+
Cc1ccc(S(=O)(=O)N2CCC(C(=O)N3CCN(c4ccccn4)CC3)CC2)cc1 | – | – | · | · | ·
Cc1ccc(SCC(=O)N2c3ccccc3Sc3ccccc32)cc1 | -6.6 | – | – | – | –
Cc1ccc(Cl)cc1NC(=O)C1C2CCC(O2)C1C(=O)O (centres undefined) | – | · | · | · | ·
COc1ccc(/C(N)=N/OC(=O)CSc2ccc(C)cc2)cc1OC | -9.2 | – | – | – | –
O=C(OCC(=O)N(CCc1ccccc1)Cc1ccccc1)c1ccccc1O | -7.2 | – | – | – | –
COc1cccc(CN2CCN(c3nc4nonc4nc3N3CCCCC3)CC2=O)c1 | – | · | · | · | ·
O=C(Nc1cc(C(F)(F)F)cc(C(F)(F)F)c1)Nc1cnn(-c2ccc([N+](=O)[O-])cc2)c1C(F)(F)F | – | · | · | · | ·
CCOc1ccc(Nc2cc(C)nc3ccc(C)cc23)cc1 | – | · | · | · | ·
COc1cc2c(cc1OC)CN(CCC(=O)c1ccc(Br)cc1)CC2 | -9.6 | – | -45% | -43% | -36% | KCNQ2 patch conf=–
Cc1ccc(S(=O)(=O)CCC(=O)OCC(=O)N2c3ccccc3CC2C)cc1 (centres undefined) | – | · | · | · | ·
COc1ccc(OC)c(NC(=O)Nc2ccc(O)c3ccccc23)c1 | – | · | · | · | ·
O=C1/C(=C/c2ccccc2)CSc2sccc21 | – | – | · | · | ·
c1ccc(-c2nccc3ccccc23)cc1 | – | – | · | · | ·
Cc1ccccc1C(=O)O/N=C(\N)c1ccccc1 | – | · | · | · | ·
O=C(O)c1cc(-c2ccc3c(c2)OCO3)nc2ccccc12 | – | – | · | · | ·
COc1ccc(OC)c(NC(=O)CC2C(=O)NCCN2C(=O)c2ccccc2)c1 (centres undefined) | – | – | · | · | ·
SMILES | KCNQ2 block | KCNQ2 enhance | KCNQ2 block conf | KCNQ1 spec | CHO Tl ctr | others
Cc1cc(C(c2ccc(C)o2)c2ccc(C)o2)c(O)c([N+](=O)[O-])c1 | -8.88 | – | – | – | –
O=C(NCC1CCN(Cc2cccc(Cl)c2)CC1)Nc1ccccc1Cl | – | – | · | · | ·
CCN(Cc1ccccc1)C(c1cccs1)c1nnnn1C1CCCCC1 (centres undefined) | -10 | – | -34% | – | – | KCNQ2 patch conf=–
COCCNC(=O)CN(C(=O)CCC(=O)Nc1ccccn1)c1ccc(C)cc1C | – | · | · | · | ·
CCN(CC)c1ccc(C(=O)NNC(=O)c2cccn2C)cc1 | – | · | · | · | ·
O=C(/C=C/c1ccc(OC(F)F)cc1)Nc1cccc(S(=O)(=O)NC2=NCCCCC2)c1 | – | – | · | · | ·
COc1cc(C(=O)Nc2cccc(C)c2C)c(Br)c(OC)c1OC | -8 | – | -24% | – | – | KCNQ2 patch conf=+
CCCCCCCCCCOC(=O)Cn1c(COc2ccc(Cl)cc2)[n+](C)c2ccccc21 | – | · | · | · | ·
CCCCN(C)C(=O)c1nc2ccccn2c1CN1CCN(C(=O)c2cccs2)CC1 | – | – | · | · | ·
O=C(c1ccco1)N(CCC(c1ccccc1)c1ccco1)Cc1ccc(F)cc1 (centres undefined) | -7.8 | – | -46% | -46% | -42% | KCNQ2 patch conf=+
O=[N+]([O-])c1ccc(CN2CCC(Cc3ccccc3)CC2)cc1 | – | – | · | · | ·
Cc1ccc(SCc2c(-c3ccccc3)nn(C)c2Cl)cc1 | – | · | · | · | ·
CCOc1ccc(CCNC(=O)C2=C(C)C(=O)OC23CCCCC3)cc1OCC | – | – | · | · | ·
COc1ccc(N(CC(=O)NCCSC2CCCCC2)S(=O)(=O)c2ccccc2)cc1OC | – | · | · | · | ·
